Screens deposited in PubChem by several laboratories.
A selection: hits, their analogues and other compounds. The true share with any hit is near 4.4%.
tim23-1 inh: growth inhibitors of tim23-1 mutant yeast, primary screen, luminescence, uHTS | AID 463212, 2010 | 1.3% of 330,000 active | S. cerevisiae tim23-1 growth, BacTiter-Glo luminescence, 24 h | inhibition, % at 20 µM;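 active means growth inhibition of the mutant yeast at or above 50%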;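 further: temperature-sensitive mutant grown at 25 °C; plate controls were DMSO-treated mutant yeast for no effect and medium wells lacking yeast for full effect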
tim10-1 inh: growth inhibitors of tim10-1 mutant yeast, primary screen, luminescence, uHTS | inhibition, % at 20 µM | 2.2% of 330,000 active | S. cerevisiae tim10-1 ts strain growth, BacTiter-Glo, 24 h;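 active means inhibition of at least 40%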;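 further: mutant grown at 25 °C; 0% = DMSO wells with yeast and 100% = wells holding no yeast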
TIM10 inh: growth inhibitors of isogenic TIM10 control yeast, primary screen, counter-screen for tim10-1 yeast inhibitor project, luminescence, uHTS. inhibition, % at 10 µM. S. cerevisiae TIM10 strain growth, BacTiter-Glo luminescence, 24 h. 1.4% of 330,000 active;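 active means inhibition of 40% or more at the single tested concentration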;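 further: wild-type TIM10 isogenic control strain grown at permissive 25 °C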
SUMO Mot1 rescue: yeast Mot1-301 growth rescue at high temperature, primary screen, SUMOylation pathway inhibitor project, S. cerevisiae, ATP luminescence, 38.5C | growth rescue, % at 18.8 µM | AID 2716, 2010 | 1% of 320,000 active | S. cerevisiae Mot1-301 growth rescue; percent above DMSO median, 100 means doubled;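 active means every valid replicate shows activation above 250% relative to neutral control wells; inactive means the rest, any valid replicate at or below 250%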;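 further: OY570 slx delta 5 strain wells were the positive control but not used for scaling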
PfHsp90 set2: growth inhibition of PfHsp90-expressing yeast, primary screen, antimalarial PfHsp90 inhibitor project, S. cerevisiae, BacTiter-Glo luminescence, single point, set 2; BacTiter-Glo ATP, 48 h; yeast lacking PDR1 and PDR3 efflux regulators; inhibition, % at 9.4 µM; 0.32% of 310,000 active; AID 504621, 2011;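 active means every replicate shows inhibition above about 80%, whatever the replicate mean, limit read from the data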;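 further: 0% = DMSO neutral controls and 100% = 20 µM radicicol positive controls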
TIM10 conf: growth inhibitors of wild-type TIM10 yeast, confirmation, counter-screen for tim10-1 synthetic lethality project, single concentration, luminescence, S. cerevisiae. shares compounds with TIM10 inh. S. cerevisiae tim10 strain growth, BacTiter-Glo luminescence, 24 h. inhibition, % at 10 µM. 63% of 4,600 active;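 active means inhibition of yeast growth at or above a set limit in either of two replicates at 10 µM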;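 further: this counterscreen used the strain with wild-type TIM10; 0% = yeast with DMSO and 100% = medium wells lacking yeast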
* = called active by the depositor; . = no result shown.

SMILES | tim23-1 inh | tim10-1 inh | TIM10 inh | SUMO Mot1 rescue | PfHsp90 set2 | TIM10 conf
C/C(=N\Nc1ccc(Cl)cc1)c1ccccn1 | 40 | 32 | 52* | 64 | 4 | 34*
COc1ccc(CNC(=S)N/N=C(\C)c2ccc(OC)cc2)cc1 | -11 | 34 | 44* | -8 | -5 | 44*
c1cc(-c2nnc3sc(C4CCCCC4)nn23)ccn1 | 12 | 39 | 41* | 23 | 7 | 19
CCOC(=O)C1=C(C)N(C)C(=S)NC1c1cccc(Cl)c1Cl (stereo unspecified) | 16 | 36 | 48* | 9 | -3 | 28
COc1cccc(-c2cc(=O)c3cc(NC(=O)c4ccc(N(C)C)cc4)ccc3[nH]2)c1 | -3 | -11 | 67* | 36 | . | -10
CC(=O)c1ccc2noc(-c3ccccc3)c2c1 | 4 | -5 | -5 | -17 | 5 | .
COc1ccc(OC)c2[nH]c(=O)c(CCNC(=O)c3ccc(Br)o3)cc12 | 18 | 25 | 47* | -13 | 2 | 12
CC1CC(C)CN(C(=O)c2cccc(S(=O)(=O)N(C)c3ccccc3)c2)C1 (stereo unspecified) | 24 | 24 | 13 | . | -7 | .
S=c1[nH]nc(-c2cc3ccccc3o2)n1Cc1ccccc1 | 45 | 33 | 52* | 188 | -21 | 48*
c1ccc(-c2nc(N3CCCCCC3)nc(-n3ccnc3)n2)cc1 | 17 | 16 | 48* | . | -23 | 28
CCN(CC(=O)N1CCC(C(N)=O)CC1)S(=O)(=O)c1ccc(Cl)cc1 | -2 | 6 | 2 | -3 | 13 | .
CCOc1ccc(NC(=O)CN(C)C(=O)C2=COCCO2)cc1OCC | 12 | 7 | 3 | -18 | -6 | .
CC(=O)Nc1sc(N/N=C/c2ccc(O)cc2)nc1-c1ccc(C)cc1 | 14 | 3 | 30 | -3 | 22 | .
Cn1c(=O)c2c(nc(SCc3ccccc3)n2Cc2ccc(Cl)cc2)n(C)c1=O | 12 | 25 | 43* | -1 | -36 | 26
COC(=O)CSC1=C(C#N)C(c2ccc(C(C)C)cc2)CC(=O)N1 (stereo unspecified) | 40 | 39 | -4 | 13 | -7 | .
COc1ccccc1N1CCN(C(=O)c2ccc3[nH]c4c(c3c2)CCCC4)CC1 | 41 | 40 | 28 | -10 | -9 | .
CN(C)c1ccc(N=Nc2ccccc2C(=O)OCC(=O)N2CCCCCC2)cc1 | 29 | 33 | 40* | 7 | 7 | -21
CCCCCc1nc2c(=O)n(C)c3ccccc3c2o1 | 22 | 23 | 21 | 6 | . | .
O=C(/C=C/c1ccc(Br)cc1)c1ccc(NC(=O)c2ccco2)cc1 | 35 | 33 | 41* | 9 | -18 | 8
CNC(=O)C12CCC(C)(c3nc4cc(C)c(C)cc4nc31)C2(C)C (stereo unspecified) | 31 | 27 | 14 | 104 | -18 | .
COc1cccc(C(=O)Nc2ccc(N3CCN(C(=O)c4cccs4)CC3)cc2)c1 | 37 | 19 | 25 | 4 | -15 | .
CCCc1cc2c(=O)c(-c3nc4ccccc4s3)c(COCC(=O)O)oc2cc1O | . | . | . | . | -3 | .
Cc1ccc(Oc2ccc(-c3nc(N)nc(N)n3)cc2)cc1 | 23 | 27 | 45* | 5 | -14 | -36
O=C(C1=C[C@H](c2csc3ccccc23)C[C@H](OCc2ccc(CO)cc2)O1)N1CCCCCCC1 | 15 | 15 | 6 | 0 | . | .
Cc1ccccc1C(=O)N(Cc1cccs1)C1CCS(=O)(=O)C1 (stereo unspecified) | 4 | -6 | 9 | 5 | -21 | .
SMILES | tim23-1 inh | tim10-1 inh | TIM10 inh | SUMO Mot1 rescue | PfHsp90 set2 | TIM10 conf
CC(CN1CCCCC1)OC(=O)c1cccc(F)c1 (stereo unspecified) | 4 | -13 | 97* | 5 | -4 | -8
N#Cc1nc(-c2cccs2)oc1NCc1ccccc1 | 42 | 29 | 17 | 5 | . | .
c1cc(CCCc2ccncc2)ccn1 | -9 | -8 | -7 | -7 | 2 | .
COc1ccc(S(=O)(=O)Nc2ccc3c(c2)C(=O)N([C@H](C)CO)C[C@H](C)[C@@H](CN(C)S(C)(=O)=O)O3)cc1 | -6 | -3 | 2 | 0 | -7 | .
CC1CCC(NC(=O)c2ccc(NC3=NC4CS(=O)(=O)CC4S3)cc2)CC1 (stereo unspecified) | 13 | 22 | -6 | 11 | -21 | .
CC(=O)c1ccc2c(c1)Nc1ccccc1S2 | 17 | 16 | 88* | -5 | 6 | 3
CC(C)Oc1cccc(C(=O)C2CCCN(C(=O)c3cncs3)C2)c1 (stereo unspecified) | 5 | 18 | -4 | -2 | -9 | .
COc1cccc(C(=O)NCC2CCCN(C(=O)c3ccc(C=O)cc3)C2)c1OC (stereo unspecified) | 13 | 1 | 2 | 121 | -4 | .
Oc1nc(Nc2cccc(Cl)c2)sc1/C=C1\C=Nc2ccccc21 | 35 | 18 | 44* | 76 | -25 | -16
O=c1c2ccccc2ncn1-c1ccccc1C(F)(F)F | -2 | -9 | 1 | -11 | -6 | .
CCCCn1c(O)c(/C=C2\C=NN=C2c2ccccc2)sc1=S | 29 | 38 | 9 | -5 | 0 | .
COc1ccc(NC(=O)CSc2nc(C(C)C)nc3c2c(=O)n(C)c(=O)n3C)c(OC)c1 | 12 | -5 | 9 | -11 | 14 | .
Cc1ccccc1-c1cc2c(nn1)-c1ccccc1C2=O | 44 | 28 | 44* | -31 | 3 | 30*
COc1ccc2c(C#CCCO)c(-c3ccc(S(C)(=O)=O)cc3)sc2c1 | 19 | 23 | 27 | -1 | . | .
O=C(COc1ccc(Cl)cc1)N1CCN(c2ccc([N+](=O)[O-])c(N3CCCCC3)c2)CC1 | 38 | 39 | 42* | 13 | -49 | 25
S=C(NCc1ccccc1Cl)Nc1ccccc1Cl | 38 | 28 | 43* | 13 | -27 | 38*
O=C(Nc1ccc(Cl)c(Cl)c1)O/N=C/c1ccncc1 | 8 | 29 | 43* | 517* | 3 | -24
CSc1cccc(NC(=O)CCCNC(=O)c2ccc(Cl)cc2)c1 | 7 | -17 | 8 | 1 | -4 | .
O=C(Nc1ccc(F)cc1)C1CCN(S(=O)(=O)c2ccc3[nH]c(=O)oc3c2)CC1 | -7 | -8 | 74* | 176 | 11 | 6
